Here are results for 39 compounds from PubChem BioAssay (NCATS).

Structures are written as SMILES. Several values for one entry are separate records, joined by “and”; a condition that tells them apart may be missing. Equal values may be shown once. Inconclusive results are not listed. Values without a mark were called inactive. Activity calls are given as the source filed them. Calls follow the shape of the dose curve; as a rule, active = well fitted inhibition curve with a large enough effect; inconclusive = small, poorly fitted or top-dose-only effect; inactive = flat fitted curve, though single readings scatter.
Potency is read from the fitted curve at half-maximal effect.

The assay concerns Zika virus NS2B-NS3 protease. In words: Primary screen GU AMC qHTS for Zika virus inhibitors (AID 1347154). Also: nearly all actives have a fitted effect of over 70% in size.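 As to activity change, negative = inhibition: 0% = no-inhibitor control and -100% = no-enzyme control.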 The settings on record: Zika NS2B-NS3 unlinked protease, AMC fluorogenic substrate; series mostly up to 54.1 µM; activity change, negative = inhibition: at the top concentration. In a few lines: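 Fluorogenic AMC-substrate cleavage by noncovalent NS2B-NS3 protease complex (25 nM, pH 8.0 Tris buffer with Tween 20) followed for 15 minutes at room temperature (~20% conversion). Percent inhibition from ex340/em450 signal change, fitted by 4-parameter Hill equation.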
As to `C[C@@H](Oc1ccc2[nH]nc(C=Cc3cnn(CCO)c3)c2c1)c1c(Cl)cncc1Cl`, the “activity change, negative = inhibition” value is -6.42%. Same read-out and setting: next, `CC(=O)OCC(=O)[C@@]12N=C(C)O[C@H]1C[C@H]1[C@@H]3CCC4=CC(=O)C=C[C@]4(C)[C@@H]3[C@@H](O)C[C@@]12C`: -0.407%; `N=c1ccn2c(n1)O[C@H]1[C@@H](O)[C@@H](CO)O[C@H]12`: 6.59%; `COc1cc(C[C@@H](CO)[C@H](CO)Cc2ccc(O)c(OC)c2)ccc1O`: 7.64%.

In the case of `COc1cccc2c1C(=O)c1c(O)c3c(c(O)c1C2=O)C[C@@](O)(C(=O)CO)C[C@@H]3O[C@H]1C[C@H](N)[C@H](OC2CCCCO2)[C@H](C)O1` (some centres undefined), the “activity change, negative = inhibition” value was 10.5%.

As to `CC(=O)[C@]1(O)Cc2c(O)c3c(c(O)c2[C@@H](O[C@H]2C[C@H](N)[C@@H](O)[C@H](C)O2)C1)C(=O)c1ccccc1C3=O`, the “activity change, negative = inhibition” value is 8.95%. Take `COC[C@H](NC(=O)c1cnc(C)s1)C(=O)N[C@@H](COC)C(=O)N[C@@H](Cc1ccccc1)C(=O)[C@@]1(C)CO1`: the “activity change, negative = inhibition” value is -3.74%.

On to `O=[N+]([O-])c1cn2c(n1)OC[C@@H](OCc1ccc(OC(F)(F)F)cc1)C2`, for which the “activity change, negative = inhibition” value was 3.73%.

On to `C#C[C@]1(O)CC[C@@H]2[C@@H]3CCC4=CC(=O)CC[C@@H]4[C@H]3CC[C@@]21CC`, for which the “activity change, negative = inhibition” value is -6.9%.

Consider `C=C1C(=O)O[C@H]2[C@@H]1CCC(C)=CCC[C@@]1(C)O[C@@H]21`, for which the “activity change, negative = inhibition” value is 7.99%. Still for that read-out and setting: next, `O=C(O)CCCCCC(=O)NN=C1CCCC1`: -1.69%.

On to `CCN(CC)CCNC(=O)c1c(C)[nH]c(C=C2C(=O)Nc3ccc(F)cc32)c1C`, for which the “activity change, negative = inhibition” value was 12.9% [at 104 µM]. On the same count and under the same terms, the value for `CC(=O)N[C@H]1[C@@H]([C@H](O)[C@H](O)CO)OC(C(=O)O)=C[C@@H]1N=C(N)N` was 2.26%; that for `CCS(=O)(=O)Nc1ccc2[nH]c(O)c(C(=Nc3ccc(CN4CCCCC4)cc3)c3ccccc3)c2c1` was 1.58%; that for `CC(=O)OC[C@@H]1O[C@@H](n2ccc(=O)[nH]c2=O)[C@H](OC(C)=O)[C@H]1OC(C)=O` was -2.76%. On the same count and under the same terms, next, `CC(C)n1cnc2c(NCCc3ccc(O)cc3)nc(-c3csc4ccccc34)nc21`: -22.3%; `N#Cc1cc(NC(=O)Nc2nnc(-c3ccncc3)s2)ccc1-c1cn[nH]c1`: -8.5%; `CCOC(=O)N1CCN([N+]([O-])=NOc2ccc([N+](=O)[O-])cc2[N+](=O)[O-])CC1`: -6.15%.

Regarding `Cc1cnc(NC(=O)Nc2cc(Br)c(C)cc2OC[C@@H]2CNCCO2)cn1`, the “activity change, negative = inhibition” value was 11.9%. The same measure, in the same setting: the value for `CCOC(=O)C=C[C@H](C[C@@H]1CCNC1=O)NC(=O)[C@@H](CC(=O)[C@@H](NC(=O)c1cc(C)on1)C(C)C)Cc1ccc(F)cc1` was 4.98%; that for `COc1cc(OC)cc(-c2ccc3ncc4ccc(=O)n(-c5ccc(N6CCNCC6)c(C(F)(F)F)c5)c4c3c2)c1` was 2.52%.

For the compound `CS[C@H]1SC[C@@H]2C(=O)N(C)[C@H](C(C)C)C(=O)OC[C@H](NC(=O)c3cnc4ccccc4n3)C(=O)N[C@H](C)C(=O)N(C)[C@@H]1C(=O)N(C)[C@H](C(C)C)C(=O)OC[C@H](NC(=O)c1cnc3ccccc3n1)C(=O)N[C@H](C)C(=O)N2C`, the “activity change, negative = inhibition” value was -1.7%. Consider `COC(=O)C1C2CC3c4[nH]c5cc(OC)ccc5c4CCN3CC2CC(OC(=O)c2cc(OC)c(OC)c(OC)c2)C1OC` (centres undefined), for which the “activity change, negative = inhibition” value is 21.7%. On the same count and under the same terms, next, `COc1ccc(C=Cc2cc(OC)c(OC)c(OC)c2)cc1NC(=O)[C@H](N)CO`: -10.3%; `N#Cc1c(NC(=O)c2cccc3ccccc23)sc2c1CCCC2`: 6.35%.

As to `CC(C)OC(=O)[C@H](C)N[P@](=O)(OC[C@H]1O[C@@H](n2ccc(=O)[nH]c2=O)[C@](C)(F)[C@H]1O)Oc1ccccc1`, the “activity change, negative = inhibition” value was 10.5%.

For the compound `CCCCCCCN(CC)CCCC(O)c1ccc(NS(C)(=O)=O)cc1` (centres undefined), the Potency was 24.1 µM (active). Take `C[C@H]1COc2c(N3CCN(C)CC3)c(F)cc3c(=O)c(C(=O)O)cn1c23`: the Potency is 27.1 µM (active) and 10.6 µM (active).

Take `C=CC1=C(C(=O)O)N2C(=O)[C@@H](NC(=O)C(=NO)c3csc(N)n3)[C@H]2SC1`: the “activity change, negative = inhibition” value was 3.22%. As to `C[C@H](NCc1ccc(OCc2cccc(F)c2)cc1)C(N)=O`, the “activity change, negative = inhibition” value was 1.87%. For the compound `NC(=NCCCCCCN=C(N)N=C(N)Nc1ccc(Cl)cc1)N=C(N)Nc1ccc(Cl)cc1`, the Potency result was “inactive”.

Consider `Cc1ccc([N+](=O)[O-])cc1S(=O)(=O)N(C)N=Cc1cnc2ccc(Br)cn12`, for which the “activity change, negative = inhibition” value is -8.17%.

As to `Cc1cnn(C)c1C(=O)Nc1cc(Nc2ccc3c(C=Cc4ccccn4)n[nH]c3c2)ccc1F`, the “activity change, negative = inhibition” value is 5.61%. Regarding `O=C(O)C=Cc1ccc(Cn2ccnc2)cc1`, the “activity change, negative = inhibition” value is -2.82%.

As for `CN(C)CCN1C(=O)c2cccc3cc(N)cc(c23)C1=O`, the “activity change, negative = inhibition” value was 4.87%. On to `O=C(CN1C(=O)C2(CCCC2)NC[C@H]1c1cc(F)cc(F)c1)Nc1ccc2c(c1)C[C@@]1(C2)C(=O)Nc2ncccc21`, for which the “activity change, negative = inhibition” value was 2.16%. Take `COc1ccc(CCC(=O)c2c(O)cc(O[C@@H]3O[C@H](CO)[C@@H](O)[C@H](O)[C@@H]3O[C@@H]3O[C@@H](C)[C@H](O)[C@@H](O)[C@@H]3O)cc2O)cc1O`: the “activity change, negative = inhibition” value is -1.15%. Take `Oc1ccc(-c2ccc(-c3cc(Nc4cccc(CNC5CC5)c4)n[nH]3)cc2)c(O)c1`: the “activity change, negative = inhibition” value is -3.06%. On the same count and under the same terms, next, `CN(C)CC[C@H](c1ccc(Cl)cc1)c1ccccn1`: -10.9%.
